Source: PubChem BioAssay (NCI)
Compounds without any hit were thinned out: in the full panel of roughly 83,000, 20% have a hit.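 Values shown are percent growth following 48 h exposure of cells in 96-well plates to a single concentration of compound; below 10 was considered active.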 Values without a mark were called inactive. Calls of active or inactive are those of the source.

test system: OVCAR-5 ovarian; test: NCI-60 one-dose screen, 48 h (100 = growth as untreated, 0 = no growth, -100 = all killed); details: 10 µM unless noted

Structure (SMILES)	growth
CCN(CC)CCC(CNc1c2ccc(Cl)cc2nc2ccc(OC)cc12)c1ccccc1 (configuration not stated)	-9.48% (active)
CN1CCN(Cc2ccc(NC(=O)c3nc4ccc5[nH]ncc5c4c4c3CCC4)cc2C(F)(F)F)CC1	3.19% (active)
COc1ccc(N=Cc2c(O)ccc3c2oc2cc(Cl)c(O)c(Cl)c23)cc1	102%
O=C(O)C1CCCCN1c1nc(Cl)nc(Cl)n1 (configuration not stated)	105%
C=CCn1c2ccccc2c2c3c(c4c5ccccc5n(CC=C)c4c21)C(=O)N(O)C3=O	86.4%
Nc1cccc(Cl)c1N	108%
O=C(NS(=O)(=O)c1ccccc1)n1cc(-c2ccncc2)c(-c2ccc(Cl)c(O)c2)n1	116%
Cc1csc(NC(c2ccc(Br)cc2)c2c(C)nc3ccccn23)n1 (configuration not stated)	88.2%
O=S(=O)(c1ccc(OCCO)cc1)c1ccc(OCCO)cc1	101%
COc1cc(-c2nn(C(=O)NS(=O)(=O)c3ccccc3)cc2-c2ccncc2)ccc1Cl	99.9%
N=c1ccc2nc3ccc(N)cc3sc-2c1	48.1%
Cc1ccc(Cc2c(C=O)nc(N)[nH]c2=O)c2ccccc12	117%
CCN(CC)CCCC(C)Nc1c2ccc(Cl)cc2nc2cc(OC)c(OC)cc12 (configuration not stated)	50.9%
CCCCCCCCCCCCNC(=O)[C@H]1CSC(c2ccsc2)N1 (some centres not stated)	-83.2% (active)
CC(C)(C)NCCC(O)c1cc2c(Cl)cc(Cl)cc2c2cc(C(F)(F)F)ccc12 (configuration not stated)	-83.2% (active)
COc1cc2c(cc1O)CCN1C[C@@H](CC(C)C)[C@@H](O)C[C@@H]21	94.3%
Nc1ccc(C(=O)CSc2nc3ccccc3[nH]2)cc1	102%
CCCC(=O)Oc1ccc(/C(=C(\C)c2ccccc2)c2ccc(OCCN(CC)CC)cc2)cc1	88.7%
C/C=C(\C)C(C(=O)NC1CCCCC1)N(C(=O)C1CCc2cc(F)ccc2O1)c1ccc(Cl)cc1 (configuration not stated)	103%
Cn1ccc(=O)c(S(N)(=O)=O)c1	94.3%
O=c1[nH]c(NCc2ccccc2)nc2nc(Nc3ccc(NC(=S)Nc4ccccc4)cc3)nc(-c3ccc(O)cc3O)c12	111%
COc1ccc(-n2c(-c3ccccc3)c(-c3ccccc3)c3c(SCC(=O)N/N=C/c4ccc(Cl)cc4)ncnc32)cc1	98.3%
COc1ccc(S(=O)(=O)NCCCNc2nccc(-c3c(-c4cccc([N+](=O)[O-])c4)nc4sccn34)n2)cc1	98.7%

test system: SK-OV-3 ovarian; test: as above; details: 10 µM unless noted

Structure (SMILES)	growth
COc1cccc(CC(C)=C(c2ccc(OCCN(C)C)cc2)c2ccc(OCCN(C)C)cc2)c1	70.2%
N/C(=N\C(N)=N\c1nc2ccccc2s1)c1cccc(Br)c1	129%
O=C(Nc1ccc(Cl)c(Cl)c1)NS(=O)(=O)c1cnccc1Oc1ccc(F)cc1	88.7%
Cc1ccc(S(=O)(=O)NC(=O)n2cc(-c3ccncc3)c(-c3ccc(Cl)c(O)c3)n2)cc1	101%
CCN(CC)CCC(CNc1ccnc2cc(Cl)ccc12)c1ccc(Cl)cc1 (configuration not stated)	-12.9% (active)
CCN(CC)CCOc1ccc(Cl)c(C)c1	98.1%
OC(c1cc2cc(Br)ccc2c2cc(Br)ccc12)C1CCCCN1 (configuration not stated)	-55.4% (active)
CCN(CC)CCC(CNc1ccnc2cc(Cl)ccc12)c1ccccc1 (configuration not stated)	85.6%
CCCCCCCCCCCCNC(=O)[C@H]1CSC(c2cc3ccccc3s2)N1 (some centres not stated)	-30.1% (active)
CCCCCCN1CSC(=S)N(CCCCCC)C1	107%
CC1(c2ccc(Cl)cc2)OC(=O)CC(=O)O1	106%
O=C(NS(=O)(=O)c1ccc2ccccc2c1)n1cc(-c2ccncc2)c(-c2ccc(Cl)c(O)c2)n1	81.8%
CN(C)CCOC(=O)Nc1ccccc1Cl	115%
Cc1c(C(=O)/C=C/c2csc3ccccc23)[n+](=O)c2ccccc2n1[O-]	76.4%
CN(C)CCCN(c1nc(C(Cl)(Cl)Cl)ns1)c1nc(C(Cl)(Cl)Cl)ns1	86.6%
CC[N+](CC)=c1cc2oc3cc(N(C)C)ccc3nc-2cc1C	59.9%
CCN(CC)CCC(CNc1c2ccc(Cl)cc2nc2ccc(OC)cc12)c1ccccc1 (configuration not stated)	35.3%
CN1CCN(Cc2ccc(NC(=O)c3nc4ccc5[nH]ncc5c4c4c3CCC4)cc2C(F)(F)F)CC1	93.8%
COc1ccc(N=Cc2c(O)ccc3c2oc2cc(Cl)c(O)c(Cl)c23)cc1	104%
O=C(O)C1CCCCN1c1nc(Cl)nc(Cl)n1 (configuration not stated)	99.9%

Structure (SMILES)	growth
C=CCn1c2ccccc2c2c3c(c4c5ccccc5n(CC=C)c4c21)C(=O)N(O)C3=O	33.9%
Nc1cccc(Cl)c1N	94.3%
O=C(NS(=O)(=O)c1ccccc1)n1cc(-c2ccncc2)c(-c2ccc(Cl)c(O)c2)n1	102%
Cc1csc(NC(c2ccc(Br)cc2)c2c(C)nc3ccccn23)n1 (configuration not stated)	85.3%
O=S(=O)(c1ccc(OCCO)cc1)c1ccc(OCCO)cc1	118%
COc1cc(-c2nn(C(=O)NS(=O)(=O)c3ccccc3)cc2-c2ccncc2)ccc1Cl	82.1%
N=c1ccc2nc3ccc(N)cc3sc-2c1	58.4%
Cc1ccc(Cc2c(C=O)nc(N)[nH]c2=O)c2ccccc12	96.6%
CCN(CC)CCCC(C)Nc1c2ccc(Cl)cc2nc2cc(OC)c(OC)cc12 (configuration not stated)	40.5%
CCCCCCCCCCCCNC(=O)[C@H]1CSC(c2ccsc2)N1 (some centres not stated)	-93.8% (active)
CC(C)(C)NCCC(O)c1cc2c(Cl)cc(Cl)cc2c2cc(C(F)(F)F)ccc12 (configuration not stated)	15.6%
COc1cc2c(cc1O)CCN1C[C@@H](CC(C)C)[C@@H](O)C[C@@H]21	107%
Nc1ccc(C(=O)CSc2nc3ccccc3[nH]2)cc1	105%
CCCC(=O)Oc1ccc(/C(=C(\C)c2ccccc2)c2ccc(OCCN(CC)CC)cc2)cc1	91.7%
C/C=C(\C)C(C(=O)NC1CCCCC1)N(C(=O)C1CCc2cc(F)ccc2O1)c1ccc(Cl)cc1 (configuration not stated)	98.4%
Cn1ccc(=O)c(S(N)(=O)=O)c1	126%
O=c1[nH]c(NCc2ccccc2)nc2nc(Nc3ccc(NC(=S)Nc4ccccc4)cc3)nc(-c3ccc(O)cc3O)c12	97.9%
COc1ccc(-n2c(-c3ccccc3)c(-c3ccccc3)c3c(SCC(=O)N/N=C/c4ccc(Cl)cc4)ncnc32)cc1	73%
COc1ccc(S(=O)(=O)NCCCNc2nccc(-c3c(-c4cccc([N+](=O)[O-])c4)nc4sccn34)n2)cc1	89.6%
